Measurements from ChEMBL document CHEMBL3988442, “University of Dundee, Small-Polar-MMV Screening Library” (2021).
Among all 38,000 compounds or so, about 1,200 (3.2%) showed an effect of 50% or more. The median lay at about -58%. This is one part of a sample in which strong results are shown more often than they occur.

System: Plasmodium falciparum
Assay: Calibr Malaria Delayed Death Assay SOP
Type: functional, organism-based
Set-up: scale not given: in the data most compounds retested in dose-response had high values
Conditions: concentration 4.99e-06 (unit not given; other assays of the set use mol/L)

Compound | Percent Effect [%]
CN(C)CCn1c2c(ccc1=O)CCN(C(=O)c1ccoc1)CC2.O=C(O)C(F)(F)F | -90.05
c1ccc(Cc2noc(CN3CCCCC3Cn3cccn3)n2)cc1 (stereo unspecified) | -99.91
CCOC1CCN(C(=O)c2ccc(-n3ncc(C#N)c3N)cc2)CC1 | -36.9
Cc1cnn(C2CN(CC(O)c3ccccc3)C2)c1 (stereo unspecified) | 40.53
O=C1[C@H]2CC[C@H](CN(c3ncnc4ccsc34)C2)N1CC1CC1 | -91.86
CCc1oc(C(=O)N[C@@H]2c3ccccc3C[C@@H]2O)cc1CN1CCCC1 | -27.56
Clc1snnc1CN1CCCC1Cn1cncn1 (stereo unspecified) | -22.89
CCNS(=O)(=O)c1cnccc1N1CCN(CCO)CC1 | -122.2
CN1CCC(N(C)C(=O)Nc2ccc(Cl)cc2)CC1 | -68.4
Cc1ccc(C(=O)Nc2nnc(C(C)C)s2)c(-n2cnnn2)c1C | -117.2
CCOc1ccc2[nH]c3c(N(C)CC4OCCO4)ncnc3c2c1 | -160.2
c1coc(CN2CCO[C@@]3(CCC[C@@H]3COCc3nccs3)C2)c1 | 10.79
O=S1(=O)c2cccnc2OC(COc2ccccc2)CN1CC1CC1 (stereo unspecified) | -105.2
Cn1nnc(NCc2ccc(OCc3ccc(Cl)cc3)cc2)n1 | -71.17
O=C(O)c1cc(-c2ccn(CC3CC3)n2)n2ccccc12 | -79.58
Cc1nc(N2CCCC2)nc2c1CCN(C(=O)NC(C)C)CC2 | 3.788
COc1ccc(C[C@H]2CN(c3cc(OC)ncn3)CC[C@@H]2OC)cc1.O=C(O)C(F)(F)F | -3.62
CN1CCN(CC(NCc2cccc(O)c2)c2ccccc2)CC1 (stereo unspecified) | -102.1
O=C(O)[C@@H]1CN(C(=O)c2ccc(F)c(F)c2)C[C@H]1c1cccc(F)c1 | -108.3
COC(=O)C(O)C1CCN(CCc2ccncc2)CC1 (stereo unspecified) | -64.35
CCN(CC)CCn1cnc(-c2ccccc2)c1-c1ncc[nH]1 | -50.85
Cc1ccc(CNC2CCN(CCc3ccncc3)CC2)s1 | -5.622

Compound | Percent Effect [%]
Cc1cc(N2CCC(NC(C)Cc3ccsc3)CC2)nc(C)n1 (stereo unspecified) | 85.1
Cc1ccc2nc(CN3CCC(O)(CN4CCCC4)CC3)cc(O)c2c1 | -44.54
CCc1nc(CN2CCCC(N(C)CCn3cccn3)C2)no1 (stereo unspecified) | -71.81
COC(=O)CN(C)Cc1cc(Br)cs1 | -75.79
CN1CCC2(CC1)CN(C(=O)c1cccnc1)c1ccc(Cl)cc12 | 55.37
CN1CCO[C@@H]2CN(S(=O)(=O)c3ccccc3F)CC[C@@H]2C1.O=C(O)C(F)(F)F | 48.77
O=C(Nc1ccccc1Oc1cccc(F)c1)C1CCS(=O)(=O)C1 (stereo unspecified) | -81.74
CSCc1cc(C(=O)NC2(C#N)CC2)ccc1F | -114.4
COc1cc(F)ccc1-c1cc(N)ccn1 | 50.95
Cc1occc1C(=O)N1CCOCC2(CCN(C3CCOCC3)C2)C1.O=C(O)C(F)(F)F (stereo unspecified) | -32.59
COc1ccc(C2CCN(Cc3cscn3)CC2)cc1 | -93.29
Cc1nc(C)n(CC2CN(CCCOc3ccccc3)CCO2)n1 (stereo unspecified) | -31.23
Cc1noc([C@H]2CC[C@@H]3[C@@H](CCN3c3ncccn3)O2)n1 | -94.2
CO[C@@H]1CCN(Cc2ccc(C)o2)[C@H]1Cc1ccccc1.O=C(O)C(F)(F)F | -53.14
O=C(c1ccc(Cn2cccc2)cc1)N1CCN(CCO)CC1 | -124.1
CC(C)c1nn(C)c(N(C)C)c1CNCc1cccc2c1OCO2 | 16.39
COc1ccc(NS(=O)(=O)CC2=NC(=O)n3cccc3C2=O)cc1Cl | -78.67
Cc1cc(CN2CCC(C3CCN(Cc4cccnc4)CC3)C2)[nH]n1 (stereo unspecified) | 8.003
CN1CCN(C)C2(CCN(Cc3ccc(C4CCCCO4)o3)CC2)C1 (stereo unspecified) | -149.2
Cc1ccc(C2(CN(C)Cc3snnc3C)CCNCC2)nc1 | -24.27
O=C(O)C(F)(F)F.O=C(O)C(F)(F)F.O=C(O)C(F)(F)F.c1cnn(C[C@@H]2C[C@@H]3CN(CC4CC4)CC[C@@H]3N2c2nccs2)c1 | 89.5
COc1ccc(CN2CCCC2c2cccc(F)c2)c(OC)c1OC (stereo unspecified) | 58.64

Compound | Percent Effect [%]
COc1cccc([C@H]2CN(C(C)=O)[C@@H]3CCN(Cc4ccsc4)C[C@H]23)c1.Cl | 72.65
COCc1ncc(CN2CCC(Oc3ccc(OC)cc3)CC2)cn1 | -166.1
COCCOCC(=O)Nc1ccnn1-c1ccc(Cl)cc1 | -102.7
CN1CCC(N(Cc2ccncc2)Cc2nc3c(s2)CCCC3)CC1 | 7.357
O=C(O)c1cn2cc(C(F)(F)F)ccc2n1 | -36.42
Cc1cc(CN2CCN(Cc3cc(C#N)ccc3F)CC2)no1 | -43.24
N#Cc1cccnc1OC1CCN(S(=O)(=O)c2ccc(F)c(Cl)c2)CC1 | -120.1
CC(C)(C)CNC(=O)c1ccc(C(=O)O)cc1 | -149.2
Cc1cc(CN2CCN(c3ccc4nncn4n3)CC2)no1 | -4.981
CN(CC(=O)Nc1cccc(F)c1)Cc1nc(N)nc(N(C)C)n1 | -117.7
Cc1csc(C2CCCCN2C(=O)CN(C)C2CC2)n1 (stereo unspecified) | -127
Cc1nn(C)c2ncc(NC(=O)N3CCCCCC3)cc12 | -40.12
NC(=O)C1CCC(NC(=O)COc2ccc(Cl)c(Cl)c2)CC1 (stereo unspecified) | 13.16
COc1ccc(CNCc2cc(Br)c3c(c2)OCO3)cc1 | -51.11
Cc1cc(=O)n(C)cc1NC(=O)Cc1cccc(F)c1 | -34.19
N#Cc1c(N)nc2c(c1-c1c[nH]nc1C1CCCCC1)CNCC2 | 6.508
c1cc(CN2CCOCC3(CCN(C4CCOCC4)C3)C2)ccn1 (stereo unspecified) | -42.35
CCC1C(=O)NCCN1c1ccnc(C(C)(C)C)n1 (stereo unspecified) | -75.62
Cc1ncsc1C(=O)NCCNc1ncccc1C#N | -35.74
CC(C)COCCC(=O)NCCC(=O)N1CCN(c2ccccn2)CC1 | -146.7
C[C@@H]1CN(Cc2cn(C)nc2-c2ccccc2F)C[C@H](C)O1 | -119.2
Cc1ccc(C(=O)N2CCCCC2CN(C)C)cc1 (stereo unspecified) | -61.09
